Six1-Eya2 blk: qHTS Assay for Inhibitors of the Six1/Eya2 Interaction; AlphaScreen GST-Six1/His-Eya2 binding, biochemical; hits give low values; AID 651725, 2012; activity change, % (concentration not given with the values); Homeobox protein SIX1 (Homo sapiens) + Protein phosphatase EYA2 (Homo sapiens), …; actives 0.56% (n = 360,000); in the data active means activity change below about -65%; inconclusive means mostly about -30% to -63%
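GST-Six1 + His-Eya2 (5X stock: 250/500 nM); Tris pH 8.0, 300 mM NaCl, 0.05% BSA, 0.02% Tween 20; GSH donor/Ni acceptor beads; 1 h 37 °C dark; AlphaScreen readout.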
L3MBTL1 inh: qHTS Assay for the Inhibitors of L3MBTL1. Lethal(3)malignant brain tumor-like protein 1 (Homo sapiens), Q9Y468. AlphaScreen L3MBTL1–H3K9me1 peptide binding. Potency, µM (top dose mostly 57.1 µM), for inactives: top-dose activity, negative = inhibition, hits mostly inhibitors. actives 0.66% (n = 230,000). AID 485360, 2010; further: potency means the concentration at half of the fitted maximal effect; nearly all actives have a fitted effect of over 60% in size
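Displacement of a biotinylated histone H3(1-15) peptide monomethylated at Lys9 (75 nM) from L3MBTL1 (50 nM) was measured by AlphaScreen after a 30 min room-temperature compound incubation; cefsulodin titration served as intraplate control.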
CtBP-E1A inh: qHTS Assay for Inhibitors of the CtBP/E1A Interaction | CtBP / adenovirus E1A interaction (AlphaScreen) | AlphaScreen GST-E1A/His-CtBP binding, 1536-well; hits give low values | activity change, % (test concentration not listed) | actives 0.49% (n = 340,000); in the data active means activity change below about -65%; inconclusive means mostly about -30% to -63%
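AlphaScreen with 125 nM GST-E1A and 125 nM His-CtBP (5X stocks) in Tris pH 8.0, 300 mM NaCl, BSA, Tween 20, TCEP. Compounds preincubated 2 h at 37 deg C, then glutathione donor/nickel acceptor beads added for 1 h at 37 deg C in dark.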
B2AR arrestin: qHTS assay of beta-arrestin-biased ligands of beta2-adrenergic receptor; AID 492947, 2010; Potency, µM (doses to about 46.1 µM), for the others: at the top dose activation, most hits filed as activators; beta-arrestin recruitment to beta2AR, cell-based reporter; actives 0.02% (n = 330,000);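 further: potency means the concentration at half of the fitted maximal effect; 0% = DMSO controls and full agonism = EC100 isoproterenol or metaproterenol; nearly all actives have a fitted effect of over 65% in size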
Target sequence (P07550 whole entry, looked up): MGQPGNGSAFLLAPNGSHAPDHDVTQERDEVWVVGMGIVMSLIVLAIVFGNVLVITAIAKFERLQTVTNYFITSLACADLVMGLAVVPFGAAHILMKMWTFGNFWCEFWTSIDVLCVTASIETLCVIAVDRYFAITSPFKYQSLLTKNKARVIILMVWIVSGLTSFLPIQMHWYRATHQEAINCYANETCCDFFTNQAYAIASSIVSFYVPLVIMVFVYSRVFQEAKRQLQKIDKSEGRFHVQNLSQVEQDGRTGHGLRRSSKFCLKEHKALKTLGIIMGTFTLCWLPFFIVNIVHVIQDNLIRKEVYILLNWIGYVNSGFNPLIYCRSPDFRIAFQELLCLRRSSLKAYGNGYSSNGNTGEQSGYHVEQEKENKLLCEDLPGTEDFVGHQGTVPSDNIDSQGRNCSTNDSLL
Eya2 inh: qHTS Assay for Inhibitors of the Phosphatase Activity of Eya2 | Protein phosphatase EYA2 (Homo sapiens), O00167 | recombinant Eya2, OMFP fluorescence dephosphorylation (OMFP is methylfluorescein phosphate) | Potency, µM (doses to about 76.9 µM), for inactives: top-dose activity, negative = inhibition, most hits filed as inhibitors | actives 0.006% (n = 330,000); further: potency means the concentration at half of the fitted maximal effect
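Eya2 protein (added as 0.2 uM solution) was preincubated with compound for 10 min at ambient temperature in 50 mM HEPES pH 7.5, 50 mM NaCl, 5 uM MgCl2, 0.05% BSA, 1 mM DTT. OMFP (added at 50 uM) then reacted 10 min; fluorescence read at 485/525 nm.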
Numbers without * were called inactive; u = inconclusive; x = no result shown; [ ] = another dose, or the depositor's remark. In the library only some 0.9% were active in any assay of this set; here they are far more common. Unless noted, the call rests on the fitted dose curve; in most records, active means well fitted curve in the direction sought with a large enough effect; inconclusive means small, poorly fitted or top-dose-only effect, or another doubt; inactive means no such curve, though single readings can be large; an effect the other way counts as inactive or inconclusive. Unless noted, on the % scale 0 is the no-effect control and ±100 the full control effect.

SMILES	Six1-Eya2 blk	L3MBTL1 inh	CtBP-E1A inh	B2AR arrestin	Eya2 inh
Cc1cccc(NC(=O)CSc2cccc3cccnc23)c1C	u	4%[2.29 µM]	-79*	u	0%
Cn1c2cc(B(O)O)sc2c2cnn(Cc3c(F)cccc3F)c(=O)c21	x	-6%	x	0%	-1%
CC1=NN(C(N)=S)C(=O)C1N=Nc1cccc(C(=O)O)c1 (stereo unspecified)	3	2%	-6	0%	0%
CN1/C(=C\C(=S)NC(=O)c2cccc(Br)c2)C(C)(C)c2ccccc21	-73*	-11%	-70*	-1%	-5%
CC(C)Oc1ccc(C(=O)OCC(=O)N2CCCc3ccccc32)cc1	-1	-6%	2	1%	-21%
N#C/C(=C\c1c[nH]c2ccccc12)C(=O)c1ccc(O)c(O)c1	x	x	x	x	3%
Cc1nnc(N/N=C/c2ccccc2O)n1N	-78*	x	-87*	0%	-6%
CC1(C(=O)NS(=O)(=O)C2CC2)CCCN(C(=O)c2ccc(F)c(Cl)c2)C1 (stereo unspecified)	0	x	-4	x	x
COc1cc2c(cc1OC)-c1cc(Nc3ccc(C)cc3)nc(=O)n1CC2	u	x	x	2%	0%
COc1ccc(-n2nc([N+](=O)[O-])c(=NCCC3=CCCCC3)n2O)cc1	-70*	u	u	0%	2%
CSCC[C@H](NC(=O)OC(C)(C)C)C(=O)NCC1CCC(C(=O)N[C@@H](Cc2ccccc2)C(=O)O)CC1 (stereo partly specified)	12	x	12	0%	-21%
Nc1nc2ccccc2cc1C(=O)NCc1cccs1	8	x	-14	x	x
Cc1nc2ccccc2c(=O)n1/N=C/c1c(O)ccc2oc3c(c12)CCCC3	-11	x	3	0%	-19%
COc1cc(/C=N\NC(=O)c2ccc(Cn3nc([N+](=O)[O-])c(Cl)c3C)o2)ccc1O	-83*	x	-84*	0%	4%
CCSC1=NC(=O)/C(=C2/C=Cc3ccccc3N2CC)S1	-79*	x	-74*	0%	-11%
CCCCn1c(N)c(N(CCOC)C(=O)C2CCN(c3ncnc4sc(C)c(C)c34)CC2)c(=O)[nH]c1=O	2	0%	-90*	-1%	1%
O=C(N/N=C/c1cc(Cl)ccc1O)c1cccnc1	-68*	-75%	-91*	-1%	10%
COc1ccc(-c2c(C)[nH]n3c(=O)c(Cc4ccccc4)c(C)nc23)cc1	-67*	6%	-71*	0%	-3%
O=C(Nc1nc(-c2ccccn2)cs1)c1ccco1	-79*	x	-93*	0%	0%
O=C(/C=C\c1ccco1)c1ccc(NC(=O)c2ccco2)cc1	-7	11µM*	-25	0%	-21%
COCCN(CCOC)Cc1cc(=O)oc2ccc3ccccc3c12	-2	x	1	x	x
O=C(OCc1cn([C@H]2CN(C(=O)c3cccs3)[C@@H](c3ccc(Cl)cc3)C[C@@H]2O)nn1)c1ccccc1	-10	x	3	x	x
CN1C(=O)C(CC#N)(C2(CC#N)C(=O)N(C)c3ccccc32)c2ccccc21 (stereo unspecified)	4	x	-1	x	x
CCOC(=O)c1c(C)[nH]c(C(=O)Nc2cc(OCC)c(N3CCOCC3)cc2OCC)c1C	1	-6%	-2	0%	-6%
CCN(CC(=O)Nc1ccc(OC)cc1)C(=O)Cc1coc2cc(C)c(C)cc12	-21	-7%	17	0%	1%
CN1CCN(C(=O)c2cccc3c(-c4ccc(F)c(F)c4)coc23)CC1	-4	x	-4	x	x
Cc1nc(N)sc1C(=O)N/N=C/c1ccc([N+](=O)[O-])cc1	17	x	13	0%	-2%
